Laboratory results taken from PubChem BioAssay (EPA / NIEHS).
Where “and” joins values, the source holds several entries; their conditions need not be identical. Equal entries are not always repeated. A structure can be active in one record and inactive in another. Calls of active or inactive are those of the source. The calls were made as follows: active = hit-call score of the fitted dose curve at least 0.9, where 1 is the maximum; inactive = score below 0.9.

How the values were obtained:
[1] = biological target: Bile acid receptor (Homo sapiens) (UniProt Q96RI1); assay: ATG_IR1_CIS: Attagene CIS-FACTORIAL HepG2 Assay for human Nuclear Receptor Subfamily 1 Group H Member 4 (NR1H4), IR1 submotif (AID 2282946); details: IR1 reporter transcription, actives raise or lower the signal
Chain of Bile acid receptor (Homo sapiens) (Q96RI1 whole entry, looked up): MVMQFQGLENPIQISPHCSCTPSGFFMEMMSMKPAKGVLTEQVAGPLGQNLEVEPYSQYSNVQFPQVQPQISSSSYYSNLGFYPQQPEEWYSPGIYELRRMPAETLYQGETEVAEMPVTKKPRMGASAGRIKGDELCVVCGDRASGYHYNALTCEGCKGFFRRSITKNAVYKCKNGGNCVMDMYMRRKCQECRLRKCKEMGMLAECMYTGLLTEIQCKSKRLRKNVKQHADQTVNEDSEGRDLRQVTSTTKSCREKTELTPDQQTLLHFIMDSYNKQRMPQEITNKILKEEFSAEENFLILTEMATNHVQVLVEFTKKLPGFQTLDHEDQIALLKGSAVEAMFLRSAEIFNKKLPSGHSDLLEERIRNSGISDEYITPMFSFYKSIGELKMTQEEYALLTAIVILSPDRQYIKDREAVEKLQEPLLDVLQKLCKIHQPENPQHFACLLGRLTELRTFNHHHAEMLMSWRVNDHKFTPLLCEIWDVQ
Procedure, shortened: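 HepG2 cells transiently transfected with multiplexed cis-element reporter units read endogenous transcription factor activity. After 24 h compound exposure, reporter mRNA was quantified by RT-PCR, fluorescent labelling, HpaI digestion and capillary electrophoresis; bidirectional fitting versus DMSO baseline.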

[2] = ATG_GRE_CIS: Attagene CIS-FACTORIAL HepG2 Assay for human Glucocorticoid Response Elements (GRE) (AID 2282947); details: HepG2 GRE cis-reporter, Attagene multiplex mRNA; actives raise or lower the signal
Procedure, shortened: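 Reporter transcripts read by RT-PCR with capillary electrophoresis fluorescence after a 24 h chemical exposure of HepG2 cells transiently transfected with multiple cis-element reporter units. Gain or loss fitted against DMSO.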

[3] = ATG_ISRE_CIS: Attagene CIS-FACTORIAL HepG2 Assay for human Interferon Regulatory Factor 1 (IRF1) binding to an Interferon-Stimulated Response Element (ISRE) (AID 2282948); details: HepG2 ISRE cis-reporter (Attagene), mRNA transcription readout; actives raise or lower the signal
Procedure, shortened: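 Multiplexed mRNA reporter readout in human liver HepG2 cells: cis-element-driven reporters transfected, compound added for 24 h, transcripts amplified, fluorescently labelled and sized by capillary electrophoresis; curve fitting bidirectional against DMSO.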

[4] = ATG_M_32_CIS: Attagene CIS-FACTORIAL HepG2 Assay for M32 Transcription Factor (Internal Marker) (AID 2282949); details: HepG2 Attagene cis-factorial M32 reporter, mRNA; actives raise or lower the signal;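 also: background control marker of the multiplexed CIS panel rather than a real target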
Procedure, shortened: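 HepG2 transfectants (cis-regulated reporter transcription units) dosed 24 h. Reporter mRNA by RT-PCR plus CE, analysed as gain or loss relative to DMSO.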

[5] = ATG_M_06_CIS: Attagene CIS-FACTORIAL HepG2 Assay for M06 Transcription Factor (Internal Marker) (AID 2282950); details: HepG2 Attagene CIS-FACTORIAL M06 internal marker reporter; actives raise or lower the signal
Procedure, shortened: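 Internal background marker within multiplexed cis-reporter HepG2 system. Cells transiently transfected, dosed 24 h; reporter mRNA measured by RT-PCR, HpaI digestion and capillary electrophoresis. Bidirectional fit relative to DMSO.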

[6] = biological target: Hypoxia-inducible factor 1-alpha (Homo sapiens) (UniProt Q16665); assay: ATG_HIF1a_CIS: Attagene CIS-FACTORIAL HepG2 Assay for human Hypoxia Inducible Factor 1 (HIF1A) (AID 2282951); details: HepG2 Attagene cis-factorial HIF1a reporter transcription; actives raise or lower the signal
Chain of Hypoxia-inducible factor 1-alpha (Homo sapiens) (Q16665 whole entry, looked up): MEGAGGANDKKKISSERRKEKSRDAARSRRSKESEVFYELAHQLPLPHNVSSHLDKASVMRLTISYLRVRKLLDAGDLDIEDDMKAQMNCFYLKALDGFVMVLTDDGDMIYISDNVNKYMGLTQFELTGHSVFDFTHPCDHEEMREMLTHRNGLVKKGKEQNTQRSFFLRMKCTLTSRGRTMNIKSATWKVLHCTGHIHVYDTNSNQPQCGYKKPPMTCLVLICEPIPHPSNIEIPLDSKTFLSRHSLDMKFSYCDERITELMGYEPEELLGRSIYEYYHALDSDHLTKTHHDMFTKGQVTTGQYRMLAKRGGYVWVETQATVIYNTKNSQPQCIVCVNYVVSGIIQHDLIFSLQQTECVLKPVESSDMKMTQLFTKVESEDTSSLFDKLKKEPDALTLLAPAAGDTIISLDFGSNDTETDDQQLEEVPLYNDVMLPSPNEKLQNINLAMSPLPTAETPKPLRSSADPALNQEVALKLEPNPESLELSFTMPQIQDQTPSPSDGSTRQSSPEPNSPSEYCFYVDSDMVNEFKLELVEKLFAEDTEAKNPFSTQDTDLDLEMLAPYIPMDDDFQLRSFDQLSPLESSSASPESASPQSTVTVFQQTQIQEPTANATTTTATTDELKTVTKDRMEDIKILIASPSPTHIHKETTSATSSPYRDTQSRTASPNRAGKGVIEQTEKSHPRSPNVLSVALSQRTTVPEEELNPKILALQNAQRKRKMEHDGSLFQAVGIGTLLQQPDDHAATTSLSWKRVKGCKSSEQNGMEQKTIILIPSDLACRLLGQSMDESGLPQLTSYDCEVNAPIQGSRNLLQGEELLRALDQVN
Procedure, shortened: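 Dosed 24 h, transfected HepG2 cells yielded total RNA whose reporter transcripts were RT-PCR-amplified and sized by capillary electrophoresis using fluorescent labelling; DMSO defined baseline, with gain and loss of signal both fitted.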

[7] = biological target: Hepatocyte nuclear factor 6 (Homo sapiens) (UniProt Q9UBC0); assay: ATG_HNF6_CIS: Attagene CIS-FACTORIAL HepG2 Assay for human Hepatocyte Nuclear Factor 6 (HNF6) (AID 2282952); details: HepG2 Attagene cis-factorial HNF6 reporter transcription; actives raise or lower the signal
Chain of Hepatocyte nuclear factor 6 (Homo sapiens) (Q9UBC0 whole entry, looked up, the tested form may be a part): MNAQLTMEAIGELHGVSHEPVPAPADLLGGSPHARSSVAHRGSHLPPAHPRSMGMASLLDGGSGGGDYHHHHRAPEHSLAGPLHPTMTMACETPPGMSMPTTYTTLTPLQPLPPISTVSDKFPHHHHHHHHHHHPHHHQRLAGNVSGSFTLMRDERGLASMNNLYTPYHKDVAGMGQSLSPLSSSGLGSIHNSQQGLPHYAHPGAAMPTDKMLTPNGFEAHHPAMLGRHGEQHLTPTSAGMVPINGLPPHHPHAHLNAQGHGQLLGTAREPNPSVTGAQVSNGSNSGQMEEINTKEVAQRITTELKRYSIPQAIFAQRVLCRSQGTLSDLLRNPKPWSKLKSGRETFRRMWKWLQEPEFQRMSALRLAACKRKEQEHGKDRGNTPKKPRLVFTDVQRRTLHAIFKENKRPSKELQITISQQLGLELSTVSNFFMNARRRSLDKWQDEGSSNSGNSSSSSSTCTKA
Procedure, shortened: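 First, HepG2 cells were transfected with the multiplexed cis reporter library and dosed with chemical for 24 h. Next, RNA was reverse-transcribed, PCR-amplified and fluorescently labelled. Finally, HpaI-digested fragments were read by capillary electrophoresis.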

[8] = biological target: Heat shock factor protein 1 (Homo sapiens) (UniProt Q00613); assay: ATG_HSE_CIS: Attagene CIS-FACTORIAL HepG2 Assay for human Heat Shock Transcription Factor 1 (HSE) (AID 2282953); details: HepG2 HSE cis-reporter, Attagene RNA transcription; actives raise or lower the signal
Chain of Heat shock factor protein 1 (Homo sapiens) (Q00613 whole entry, looked up): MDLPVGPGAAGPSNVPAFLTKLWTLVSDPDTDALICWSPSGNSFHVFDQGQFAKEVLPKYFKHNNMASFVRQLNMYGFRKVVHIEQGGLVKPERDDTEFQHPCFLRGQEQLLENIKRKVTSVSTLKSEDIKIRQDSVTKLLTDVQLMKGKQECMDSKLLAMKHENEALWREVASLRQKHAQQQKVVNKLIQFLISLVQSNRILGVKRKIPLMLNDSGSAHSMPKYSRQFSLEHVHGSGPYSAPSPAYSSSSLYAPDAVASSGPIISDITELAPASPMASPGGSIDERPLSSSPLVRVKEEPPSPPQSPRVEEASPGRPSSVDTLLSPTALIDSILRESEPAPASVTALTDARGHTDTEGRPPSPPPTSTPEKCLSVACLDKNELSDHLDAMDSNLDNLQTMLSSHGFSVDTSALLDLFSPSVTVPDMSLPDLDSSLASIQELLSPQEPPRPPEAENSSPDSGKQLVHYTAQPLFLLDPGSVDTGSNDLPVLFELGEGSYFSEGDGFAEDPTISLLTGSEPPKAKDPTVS
Procedure, shortened: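 HepG2 cells transfected with cis-promoter reporter units sensing endogenous transcription factor activity; reporter mRNA quantified 24 h post-dose by RT-PCR and capillary electrophoresis of 6-FAM-labelled products. Bidirectional fitting against DMSO.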

[9] = ATG_MRE_CIS: Attagene CIS-FACTORIAL HepG2 Assay for human Metal Responsive Element (MRE) (AID 2282954); details: HepG2 MRE cis-reporter transcription, Attagene multiplex; actives raise or lower the signal
Procedure, shortened: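 Endogenous MRE-dependent transcription read as reporter mRNA in transiently transfected human HepG2 cells at 24 h. RNA reverse-transcribed, PCR-amplified, labelled and resolved by capillary electrophoresis; gain or loss relative to DMSO.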

[10] = ATG_PBREM_CIS: Attagene CIS-FACTORIAL HepG2 Assay for human Phenobarbital-responsive Enhancer Module (PBREM) (AID 2282955); details: HepG2 PBREM cis-reporter, Attagene multiplexed transcription; actives raise or lower the signal
Procedure, shortened: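 Transfected liver-derived HepG2 cells exposed 24 h; PBREM reporter transcript quantified via RT-PCR and capillary electrophoresis, with activity in either direction referenced to DMSO.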

[11] = biological target: Paired box protein Pax-6 (Homo sapiens) (UniProt P26367); assay: ATG_Pax6_CIS: Attagene CIS-FACTORIAL HepG2 Assay for human Paired Box 6 (PAX6) (AID 2282956); details: HepG2 CIS-FACTORIAL PAX6 reporter transcription, RNA readout; actives raise or lower the signal
Chain of Paired box protein Pax-6 (Homo sapiens) (P26367 whole entry, looked up): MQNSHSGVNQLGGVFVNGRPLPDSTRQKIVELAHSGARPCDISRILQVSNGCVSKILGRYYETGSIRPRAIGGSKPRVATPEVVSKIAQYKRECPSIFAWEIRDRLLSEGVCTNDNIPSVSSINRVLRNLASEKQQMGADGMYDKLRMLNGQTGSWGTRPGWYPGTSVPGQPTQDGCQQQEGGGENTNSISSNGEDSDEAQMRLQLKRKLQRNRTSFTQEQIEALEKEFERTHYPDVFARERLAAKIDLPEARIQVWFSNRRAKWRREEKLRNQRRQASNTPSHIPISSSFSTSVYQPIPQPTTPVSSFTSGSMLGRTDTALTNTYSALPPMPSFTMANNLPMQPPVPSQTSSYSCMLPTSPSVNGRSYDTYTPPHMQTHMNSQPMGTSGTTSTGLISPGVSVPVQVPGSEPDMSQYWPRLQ
Procedure, shortened: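 Fluorescent RT-PCR products separated by capillary electrophoresis report PAX6-linked promoter mRNA in HepG2 cells 24 h post-dose. Curves fitted bidirectionally, DMSO as negative control.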

[12] = ATG_PXRE_CIS: Attagene CIS-FACTORIAL HepG2 Assay for human Pregnane X Receptor Element (PXRE) (AID 2282957); details: HepG2 Attagene CIS-FACTORIAL PXRE reporter, mRNA; actives raise or lower the signal
Procedure, shortened: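 After a 24 h chemical incubation, total RNA from transfected HepG2 cells was reverse-transcribed and reporter cDNA amplified, FAM-labeled, HpaI-digested and sized by capillary electrophoresis. DMSO served as baseline for bidirectional curve fitting.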

[13] = ATG_PPRE_CIS: Attagene CIS-FACTORIAL HepG2 Assay for human Peroxisome Proliferator-activated Response Element (PPRE) (AID 2282958); details: HepG2 PPRE cis-element reporter, Attagene transcription factor profiling; actives raise or lower the signal
Procedure, shortened: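 Measured endpoint: PPRE-controlled reporter mRNA, detected by RT-PCR and capillary electrophoresis fluorescence, from transiently transfected HepG2 cells 24 h after dosing. Curves fitted in both directions using DMSO baseline.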

[14] = ATG_RORE_CIS: Attagene CIS-FACTORIAL HepG2 Assay for human RAR-related Orphan Receptor Element (RORE) (AID 2282959); details: HepG2 Attagene cis-factorial RORE reporter, mRNA; actives raise or lower the signal
Procedure, shortened: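 Transiently transfected HepG2 reporter cells were treated 24 h. Reporter transcripts were detected by RT-PCR and capillary electrophoresis, with bidirectional fitting against DMSO.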

[15] = ATG_Sox_CIS: Attagene CIS-FACTORIAL HepG2 Assay for human SRY-box transcription factor (SOX) (AID 2282960); details: HepG2 Attagene cis-factorial SOX reporter, mRNA; actives raise or lower the signal
Procedure, shortened: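 Gain- or loss-of-signal endpoint, fitted bidirectionally with DMSO as negative control. Based on reporter mRNA from transfected HepG2 cells harvested 24 h post-treatment and quantified via RT-PCR and capillary electrophoresis.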

[16] = biological target: Transcription factor Sp1 (Homo sapiens) (UniProt P08047); assay: ATG_Sp1_CIS: Attagene CIS-FACTORIAL HepG2 Assay for human Specificity Protein 1 (Sp1) (AID 2282961); details: HepG2 Sp1 cis-reporter transcription, actives raise or lower the signal
Chain of Transcription factor Sp1 (Homo sapiens) (P08047 whole entry, looked up, the tested form may be a part): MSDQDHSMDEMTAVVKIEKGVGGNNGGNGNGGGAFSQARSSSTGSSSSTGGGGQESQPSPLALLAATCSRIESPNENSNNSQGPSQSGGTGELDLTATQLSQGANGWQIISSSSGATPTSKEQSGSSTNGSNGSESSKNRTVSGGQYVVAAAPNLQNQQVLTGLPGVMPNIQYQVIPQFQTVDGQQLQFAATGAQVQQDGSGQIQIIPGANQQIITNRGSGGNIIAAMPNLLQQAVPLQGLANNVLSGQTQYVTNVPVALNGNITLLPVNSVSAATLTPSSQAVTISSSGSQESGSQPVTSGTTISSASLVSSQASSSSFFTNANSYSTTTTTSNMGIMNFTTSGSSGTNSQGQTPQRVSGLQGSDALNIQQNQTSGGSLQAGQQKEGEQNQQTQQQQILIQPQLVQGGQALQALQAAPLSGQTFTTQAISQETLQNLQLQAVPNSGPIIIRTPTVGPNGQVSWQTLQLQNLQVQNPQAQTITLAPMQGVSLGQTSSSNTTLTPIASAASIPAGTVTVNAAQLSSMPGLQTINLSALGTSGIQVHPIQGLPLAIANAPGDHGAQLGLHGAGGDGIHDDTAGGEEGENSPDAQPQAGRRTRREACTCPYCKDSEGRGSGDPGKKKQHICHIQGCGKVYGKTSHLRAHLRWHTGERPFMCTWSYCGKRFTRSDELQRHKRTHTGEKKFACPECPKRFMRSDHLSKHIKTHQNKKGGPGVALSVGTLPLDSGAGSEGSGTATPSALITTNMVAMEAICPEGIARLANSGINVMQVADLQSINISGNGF
Procedure, shortened: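 Endpoint reflects endogenous Sp1 transcriptional activity, not an exogenous fusion protein: HepG2 cells with transfected cis-regulated reporters, 24 h dosing, RT-PCR/capillary electrophoresis mRNA read-out, DMSO-normalised bidirectional fit.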

[17] = ATG_SREBP_CIS: Attagene CIS-FACTORIAL HepG2 Assay for human Sterol Regulatory Element Binding (SREBP) (AID 2282962); details: HepG2 Attagene cis-factorial SREBP reporter, mRNA; actives raise or lower the signal
Procedure, shortened: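 Endogenous factor activity is measured in HepG2 through multiplexed reporter units under cis-element control. Following a 24 h incubation, reporter transcripts are reverse-transcribed, PCR-amplified and sized by capillary electrophoresis; activity is fitted in both directions relative to DMSO.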

[18] = ATG_TA_CIS: Attagene CIS-FACTORIAL HepG2 Assay for human TA Basal Promoter (AID 2282964); details: HepG2 Attagene CIS-factorial TA basal promoter reporter; actives raise or lower the signal
Procedure, shortened: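 HepG2 cells transiently transfected with multiple reporter units under cis promoter elements, reporting endogenous transcription factor activity; this endpoint tracks the TA basal promoter as background control. Reporter mRNA after 24 h dosing measured by RT-PCR/capillary electrophoresis; bidirectional fits versus DMSO.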

[19] = biological target: Signal transducer and activator of transcription 3 (Homo sapiens) (UniProt P40763); assay: ATG_STAT3_CIS: Attagene CIS-FACTORIAL HepG2 Assay for human Signal Transducer and Activator of Transcription 3 (STAT3) (AID 2282963); details: HepG2, Attagene cis-factorial STAT3 reporter transcription; actives raise or lower the signal
Chain of Signal transducer and activator of transcription 3 (Homo sapiens) (P40763 whole entry, looked up): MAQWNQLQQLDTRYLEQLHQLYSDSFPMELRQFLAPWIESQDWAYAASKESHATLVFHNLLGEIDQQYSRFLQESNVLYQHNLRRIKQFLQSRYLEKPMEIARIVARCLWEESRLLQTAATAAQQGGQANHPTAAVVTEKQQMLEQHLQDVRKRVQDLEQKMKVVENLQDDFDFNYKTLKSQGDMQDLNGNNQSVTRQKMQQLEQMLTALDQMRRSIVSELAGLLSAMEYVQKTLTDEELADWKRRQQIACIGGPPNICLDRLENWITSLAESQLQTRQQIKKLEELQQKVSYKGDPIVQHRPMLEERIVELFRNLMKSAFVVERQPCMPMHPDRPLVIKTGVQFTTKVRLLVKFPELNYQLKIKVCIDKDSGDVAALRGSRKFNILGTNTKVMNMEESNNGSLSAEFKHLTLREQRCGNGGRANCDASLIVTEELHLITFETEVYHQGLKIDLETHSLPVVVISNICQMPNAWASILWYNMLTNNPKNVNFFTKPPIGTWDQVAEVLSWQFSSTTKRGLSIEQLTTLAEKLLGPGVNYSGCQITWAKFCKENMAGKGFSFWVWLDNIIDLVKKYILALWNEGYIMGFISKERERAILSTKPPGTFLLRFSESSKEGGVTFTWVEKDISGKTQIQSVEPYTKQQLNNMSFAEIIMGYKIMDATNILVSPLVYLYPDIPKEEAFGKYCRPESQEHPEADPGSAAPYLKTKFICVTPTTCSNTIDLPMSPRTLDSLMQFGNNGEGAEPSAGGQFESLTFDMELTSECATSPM
Procedure, shortened: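 Readout is reporter transcript quantified by RT-PCR and capillary electrophoresis, with 6-FAM primer extension and HpaI digestion. Total RNA is taken 24 h after dosing transiently transfected HepG2 carrying cis-regulated reporter units. Bidirectional fit against DMSO.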

[20] = ATG_TCF_b_cat_CIS: Attagene CIS-FACTORIAL HepG2 Assay for human T-Cell-Factor with beta-catenin (TCF/b-cat) (AID 2282965); details: HepG2 TCF/beta-catenin cis-reporter transcription, actives raise or lower the signal
Procedure, shortened: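 Endogenous TCF/LEF activity read as reporter transcript level via RT-PCR and capillary electrophoresis fluorescence in transfected HepG2, 24 h exposure; gain or loss of signal fitted against DMSO controls.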

Measured: AC50

O=C(N[C@@H](c1ccccc1)[C@@H]1CCCCN1)c1cccc(C(F)(F)F)c1Cl
active: [6] 16.6 µM | [7] 62.1 µM | [8] 52.4 µM | [9] 38 µM | [11] 33 µM | [12] 8.23 µM | [15] 33 µM | [16] 42.7 µM | [17] 8.09 µM
not listed: [19] | [20]
inactive: all other assays above

CCCCCCC(C=O)=Cc1ccccc1
inactive: [1] | [2] | [3] | [4] | [5] | [6] | [7] | [10] | [11] | [14] | [15] | [17] | [19] | [18]
active: [8] 157 µM and 93.3 µM | [9] 137 µM and 89.2 µM | [12] 25.2 µM and 15.7 µM | [13] 4.87 µM and 6.4 µM | [16] 129 µM and 60 µM | [17] 26.3 µM

COC(=O)CCCC(=O)OC
not listed: [13] | [19]
inactive: all other assays above

O=C(NS(=O)(=O)/C=C/c1cccs1)c1ccc(F)cc1Br
active: [12] 13.7 µM | [20] 11.4 µM
inactive: all other assays above

O=C(Oc1ccccc1)c1cccc(C(=O)Oc2ccccc2)c1
active: [13] 104 µM
not listed: [19]
inactive: all other assays above

CSc1ccc(Oc2ccc(S(N)(=O)=O)cc2CN(C)C)cc1C
active: [12] 9.66 µM | [17] 23.4 µM
not listed: [20]
inactive: all other assays above

C=CCCCCCCCCCCCC
inactive: all assays above

COc1ccc(OC(F)(F)F)cc1CN[C@H]1CCCN[C@H]1c1ccccc1
active: [8] 2.74 µM | [12] 1.85 µM | [17] 19.4 µM
not listed: [13] | [19]
inactive: all other assays above

CN(C)C(=O)NC1(c2ccccc2)CCN(CC[C@@]2(c3ccc(F)c(F)c3)CN(C(=O)c3ccccc3)CCO2)CC1
active: [6] 47.9 µM | [9] 57.9 µM | [12] 2.43 µM | [17] 26.8 µM | [20] 100 µM
not listed: [10] | [14]
inactive: all other assays above

CN(C)C(=O)NC1(c2ccccc2)CCN(CCC[C@]2(c3ccc(Cl)c(Cl)c3)CCCN(C(=O)c3ccccc3)C2)CC1
active: [1] 4.21 µM | [9] 4.19 µM | [11] 4.94 µM | [12] 0.119 µM | [13] 4.58 µM | [14] 4.93 µM | [16] 4.73 µM | [17] 0.762 µM
not listed: [19]
inactive: all other assays above

CC(C)c1cccc(C(C)C)c1NC(=O)NS(=O)(=O)c1cc(C(C)(C)O)co1
active: [12] 16.7 µM
not listed: [10] | [13] | [19] | [20]
inactive: all other assays above

S=c1[nH]c2ccccc2s1
active: [3] 41.8 µM | [12] 61.2 µM | [13] 28.5 µM | [16] 42.5 µM | [17] 59 µM | [19] 63.2 µM
not listed: [20]
inactive: all other assays above

Cc1cc(Cc2ccc(N)c(C)c2)ccc1N
active: [17] 12.9 µM
not listed: [13] | [19]
inactive: all other assays above
